Most compounds without a hit are left out; they make up all but 7.8% or so of the library.
HCV inhibitor = HCV inhibition. Potency, µM (doses to about 41.8 µM), usual class: inhibitors. actives 3.4% (n = 340,000). Huh7.5.1 HCVcc-Cre infection, luciferase reporter, 44 h; active = well fitted inhibition curve with a large enough effect; inconclusive = small, poorly fitted or top-dose-only effect, or another doubt; inactive = no such curve, though single readings can be large or run the other way
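Compounds are dispensed onto cells plated 4 h earlier at 1,000 per well, with HCVcc-Cre virus (about 0.5 moi) added next. Following 44 h of culture, luminescent signal is measured for 15 sec after 15 min with substrate at room temperature.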
Lassa entry inh = inhibitors of Lassa virus binding or cell entry; actives 1.2% (n = 300,000); Potency, µM (highest dose often 37.9 µM), most hits filed as inhibitors; Lassa virus pseudotype entry inhibition, cell reporter; calls by dose curve; tested in HEK293 cells; note: nearly all actives have a fitted effect of over 50% in size
HCMV antiviral = inhibitors of human cytomegalovirus; HFF cells, HCMV-luciferase reporter, 72 h; stronger effect = lower value; activity change, negative = inhibition, % at 57.5 µM; actives 4.5% (n = 410,000); AID 1259415; in the data active = activity change below about -60%; inconclusive = no clear call, values can overlap the other calls; inactive = above about -39%
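Human foreskin fibroblasts infected with luciferase-reporter HCMV at MOI 1 PFU/cell, compounds at two doses. Luciferase measured 72 h post infection; normalized to buffer-only basal and Salinomycin (10uM) controls.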
VACV Venus inh = inhibitors of vaccinia virus (Venus reporter); Vaccinia virus Venus reporter expression, fluorescence; Potency, µM (titrated, usually from 36.5 µM), actives largely listed as inhibitors; actives 0.46% (n = 330,000); calls by dose curve; tested in A549 cells; note: nearly all actives have a fitted effect of over 30% in size
MARV entry inh = blocks Marburg virus binding to or entry into cells; Marburg virus pseudotyped entry inhibition, cell reporter; Potency, µM (doses to about 37.8 µM), hits mostly inhibitors; actives 1.8% (n = 300,000); AID 540276; calls by dose curve; tested in HEK293 cells
Vaccinia mCherry = vaccinia inhibition (mCherry reporter); Vaccinia virus mCherry reporter infection, fluorescence; AID 720579; Potency, µM (series often up to 36.5 µM), usual class: inhibitors; actives 0.63% (n = 310,000); calls by dose curve; tested in A549 cells; note: nearly all actives have a fitted effect of over 35% in size
Numbers stand for hits; 0 = inactive; ? = inconclusive; - = no result shown; [ ] = another dose, or the depositor's remark.

SMILES	HCV inhibitor	Lassa entry inh	HCMV antiviral	VACV Venus inh	MARV entry inh	Vaccinia mCherry
CCOC(=O)c1cnc(N2CCN(c3cccc(C)c3C)CC2)c2ccccc12	-	?	0	0[7.34 µM]	-	0[7.34 µM]
CCOC(=O)c1c(C)[nH]c(C)c1S(=O)(=O)N1CCC(C(=O)Nc2ccc(OC)c(OC)c2)CC1	-	?	0	0	-	0
CCCN(Cc1cccs1)C(=O)Nc1ccc(Br)cc1F	-	0	0	0	0	0
CCOC(=O)N1CCC(NC(=O)c2ccc3c(c2)N(Cc2ccccc2C)C(=O)c2ccccc2S3=O)CC1 (stereo not drawn)	-	0	0	0	0	0
CC(=O)c1sc(NC(=O)C2(F)C(F)(F)C(F)(F)C(F)(F)C(F)(F)C2(F)F)nc1C	10µM	1.64µM	-98.4	?	2.59µM	?
COc1cc(S(=O)(=O)NCCCN2CCOCC2)ccc1Cl	0	0	0	0	0	0
O=C(Nc1cccc(C(=O)N2CCCC2)c1)C1CCC1	0.562µM	-	0	0	-	0
Nc1ccccc1C(=O)NC(=O)Nc1ccc(Oc2ncc(Br)cn2)c(Cl)c1	0	?	-87	?	0	0
CCc1nn(CCCC(=O)NCc2ccco2)c(=O)c2cc3occc3n12	?	?	?	0	0	0
CCOC(=O)[C@@H](C#N)[C@@H](Cc1ccccc1)c1ccco1	-	-	-	-	0	-
COc1ccc(N2CCN(Cc3nc(N)nc(Nc4ccccc4OC)n3)CC2)cc1	0	?	0	-	18µM	-
CN1C(=O)C(CC(=O)Nc2ccccc2F)N(NC(=O)c2ccc(Br)cc2)C1=S (stereo not drawn)	0	0	0	0	13µM	0
O=[N+]([O-])c1ccc(/C=C/c2cc(Cl)nc3ccccc23)cc1	-	-	-	0	-	0
CC1Cc2ccccc2N1S(=O)(=O)c1cccc(C(=O)NCc2ccccn2)c1 (stereo not drawn)	?	-	0	-	-	-
O=C(c1ccccc1)c1ccc(OCCCCN2CCCCC2)cc1	0	0	0	?	?	0
Cc1onc(-c2c(Cl)cccc2Cl)c1C(=O)NC1C(=O)N2C1SC(C)(C)C2C(=O)O (stereo not drawn)	0	0	0	0	0	0
COc1ccc(Br)cc1CN(C)CC(=O)Nc1cccc(S(N)(=O)=O)c1	0	0	0	0	?	0
COC(=O)c1ccc(C(NC(=O)OCc2ccccc2)/C(F)=C/[C@@H](C)C(=O)NCc2ccc(OC)c(OC)c2)cc1 (stereo partly drawn)	0	15µM	0	?	?	0
C=Cc1ccc(Cn2c(C(=O)O)c(CNCc3cccs3)c3ccc(C)cc32)cc1	-	?	0	0	-	0
CC(Sc1nnc(C2CC2)n1C1CC1)C(=O)c1ccc(Br)cc1 (stereo not drawn)	0	0	-62	0	0	0
CC(=O)C(C)Oc1ccc2c3c(c(=O)oc2c1C)CCCC3 (stereo not drawn)	10µM	0	0	-	0	-
CCN1C(=O)[C@@H]2[C@H]3[C@H](O)[C@H](O)CC(=NO[C@@H]4O[C@H](COC(C)=O)[C@@H](OC(C)=O)[C@H](OC(C)=O)[C@@H]4OC(C)=O)[C@@H]3CC[C@H]2C1=O	-	-	-	-	0	-
Cc1cc(NC(=O)CCC(=O)N(Cc2ccccc2)C2(C(=O)NC3CCCCC3)CCCC2)no1	0	?	?	0	?	0
CC(C)CCNC(=O)C(C)N(Cc1ccc(F)cc1)C(=O)c1ccc(CN2CCCCC2)o1 (stereo not drawn)	0	0	0	-	0	-
CCc1ccc(-c2nc(CN3CCC(C(=O)NCc4ccc(F)cc4)CC3)c(C)o2)cc1	17.8µM	?	0	-	20.6µM	-
SMILES	HCV inhibitor	Lassa entry inh	HCMV antiviral	VACV Venus inh	MARV entry inh	Vaccinia mCherry
CCOc1c(CNCCSc2nnnn2C)cccc1OC	-	0	0	0	0	0
CSc1ccc(C(=O)C2CCCN(S(=O)(=O)N(C)C)C2)cc1 (stereo not drawn)	0	0	0	0	0	0
COc1ccc(-c2cc(C(F)(F)F)nc(NCc3ccc(Cl)cc3)n2)cc1	-	0	0	0	0	0
CCc1nc2ccc(C(=O)NCCOc3ccc(OC)cc3)cn2c1N(C)Cc1cccs1	-	-	?	0	-	0
COc1ccc(NS(=O)(=O)c2cccc(NC(=O)NCCCl)c2)cc1	7.9µM	-	0	0	0	0
Cc1nnc(SCC(=O)Nc2nccs2)s1	0	0	0	-	0	-
COc1ccc2c(CNCc3cccs3)c(C(=O)O)n(Cc3ccc(F)cc3)c2c1	-	0	0	0	-	0
O=C(NCCN1C(=O)S/C(=C\c2ccc(Cl)c(Cl)c2)C1=O)c1cnccn1	0	0	-66	0	0	0
Cc1cccc(C)c1NC(=O)CCCSc1nnc(-c2ccc(F)cc2)n1-c1ccccc1	?	?	-69	?	?	0
Cc1cccc(Nc2nc(N)nc(CN3CCC(C(N)=O)CC3)n2)c1C	0	0	0	0	0	-
Cc1ccc(C)c(S(=O)(=O)c2nnn3c2nc(NC(C)C)c2sccc23)c1	-	0	-70	?	-	0
CCOC(=O)c1c(NC(=O)c2cc3ccccc3c(=O)o2)sc2c1CCC(C(C)(C)C)C2 (stereo not drawn)	-	0	0	0	0	0
COc1ccccc1C(=O)N/C(=N/c1nc(C)cc(C)n1)Nc1ccccc1	8.9µM	0	0	0	?	0
COc1ccc(NC(=O)c2ccc(CN3CCN(c4ccccc4)CC3)cc2)cc1OC	?	?	-	0	10µM	-
O=C(NCc1ccccc1)C(c1ccc(F)cc1)N(Cc1cccs1)C(=O)c1cnccn1 (stereo not drawn)	0	0	0	0	0	0
CCOc1ncccc1C(=O)OCC(=O)NCCc1ccc(S(N)(=O)=O)cc1	0	-	0	-	-	-
CC(c1ccccc1)N1C(=O)c2ccc(C(=O)Nc3ccccc3C(=O)O)cc2C1=O (stereo not drawn)	0	-	-80.2	-	-	-
Cc1ccc(-c2nc3c(=O)n(C)c(=O)nc-3n(C)n2)cc1	-	-	-	0.891µM	-	2.82µM
Cc1ccc(C)c(CN2C(=O)c3ccccc3Sc3ccc(C(=O)NCc4ccco4)cc32)c1	-	?	-69.5	0	-	0
O=C(NCc1ccco1)C1CCCN(S(=O)(=O)c2ccc(-n3cnnn3)cc2)C1 (stereo not drawn)	0	0	0	0	0	0
CCOc1ccc(S(=O)(=O)N(CC)CC)cc1N	0	0	-81	-	0	-
Cc1cccc(C(=O)N[C@H]2CC[C@@H](n3cc(C(=O)N4CCCC4)nn3)CC2)c1	-	-	-	0	-	0
Cc1cc(C)cc(NC(=O)C(=O)NCC(c2cccnc2)N2CCOCC2)c1 (stereo not drawn)	-	0	0	0	-	0
CCOC(=O)Cc1csc(NC(=O)CSc2ncnc3c2cnn3-c2ccc(OC)cc2)n1	?	2µM	0	0	?	0
O=C(c1cccs1)c1ccc(-c2cccs2)s1	?	?	0	0	11µM	0
SMILES	HCV inhibitor	Lassa entry inh	HCMV antiviral	VACV Venus inh	MARV entry inh	Vaccinia mCherry
NCC12CC3CC(C1)CC(c1ccc(Br)cc1)(C3)C2	13µM	-	0	22µM	-	?
CC1CCCCN1C(=O)c1ccc2c(c1)N(Cc1cccc(Cl)c1)C(=O)c1ccccc1S2=O (stereo not drawn)	-	0	-68	0	-	0
C=CC[C@H](CC(=O)N(CCO)Cc1ccccc1)C(=O)N[C@@H](COC(=O)[C@@H](CC=C)CC(=O)OC(C)(C)C)Cc1c[nH]c2ccccc12	?	-	0	11µM	-	?
COc1cc(/C=N/Nc2cccc3cccnc23)cc(OC)c1O	22µM	-	0	0	-	0
Cc1cc(OCCOCCNCc2ccccc2)ccc1C(C)C	0	-	0	-	-	-
COc1ccccc1CN1CC(C(=O)NCC2(O)CCCCC2)CCC1=O (stereo not drawn)	-	-	-64	0	-	0

Bioassay records from PubChem BioAssay.
